This note sets out measurements from PubChem BioAssay (NCI).

Experiment [1] can be described thus: NCI Yeast Anticancer Drug Screen. Data for the rad50 strain (AID 155).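 Further: 0% = growth of vehicle-only cultures of the same strain.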 The conditions noted are these: S. cerevisiae rad50 strain growth inhibition, hits give high values. Put shortly: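 Readout: growth inhibition relative to vehicle-treated cultures. Compound exposure was carried out in a genetically defined yeast strain deficient in DNA damage repair.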
Experiment [2] can be described thus: NCI Yeast Anticancer Drug Screen. Data for the mec2-1 strain (AID 157). The conditions noted are these: S. cerevisiae mec2-1 strain, hits give high values. The gist of the method: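 Mutant yeast (mec2-1) grown with compound; growth inhibition relative to vehicle control reported.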
Experiment [3] is described as follows: NCI Yeast Anticancer Drug Screen. Data for the sgs1 mgt1 strain (AID 161).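 Further: 0% = growth of cultures given vehicle only.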 The conditions noted are these: S. cerevisiae sgs1 mgt1 strain, hits give high values. The gist of the method: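 Growth of a repair-deficient yeast mutant was monitored after compound treatment and expressed as inhibition relative to vehicle-treated cultures.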
Experiment [4] is described as follows: NCI Yeast Anticancer Drug Screen. Data for the cln2 rad14 strain (AID 165).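 Further: 0% = growth equal to vehicle treated cultures.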 To be noted: S. cerevisiae cln2 rad14 strain, hits give high values. The gist of the method:
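Readout is yeast growth inhibition versus vehicle-treated controls, using a strain with cln2 and rad14 alterations exposed to compound.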

Experiment [5] is described as follows: NCI Yeast Anticancer Drug Screen. Data for the bub3 strain (AID 167). The conditions noted are these: S. cerevisiae bub3 mutant strain, hits give high values. The gist of the method: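 Readout: yeast growth inhibition, expressed relative to vehicle-only wells. The test organism is a mutant strain from a panel with lesions in DNA repair or checkpoint genes.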

The nature of experiment [6]: NCI Yeast Anticancer Drug Screen. Data for the mlh1 rad18 strain (AID 175). The conditions noted are these: S. cerevisiae mlh1 rad18 strain growth inhibition, hits give high values. Put shortly:
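Genetically defined yeast (DNA repair-deficient) exposed to compounds; growth inhibition determined relative to vehicle.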

Where [7] appears, read: at 5.0 µM (retest, dose inferred, filed as 0.5).
Setting [8] is: at 50.0 µM (retest, dose inferred, filed as 5.0).

Compounds without any hit were thinned out: in the full panel of roughly 79,000, 15% have a hit. Unmarked numbers belong to inactive results. Calls of active or inactive are those of the source. No stated cut-off is given here; in the data, active means growth inhibition above about 70%; inactive means the rest.

Consider `O=C(c1ccccc1)c1ccc2cccc(O)c2n1`, for which the growth inhibition was 19% in experiment [1] (setting [7]); 63% in experiment [1] (setting [8]); 88.8% (active) in experiment [1] (at 50.0 µM); -18% in experiment [2] (setting [7]); 31% in experiment [2] (setting [8]); 91.5% (active) in experiment [2] (at 50.0 µM). The growth inhibition in experiment [3] (setting [7]) was -11%; in experiment [3] (setting [8]), 55%; in experiment [3] (at 50.0 µM) it was 90.8% (active); in experiment [4] (setting [7]), 5%; in experiment [4] (setting [8]), 34%; in experiment [4] (at 50.0 µM) it was 88.8% (active). In addition, the growth inhibition was -21% in experiment [5] (setting [7]); 77% (active) in experiment [5] (setting [8]); 91.7% (active) in experiment [5] (at 50.0 µM); -19% in experiment [6] (setting [7]); 77% (active) in experiment [6] (setting [8]); 89.4% (active) in experiment [6] (at 50.0 µM).
As for `C=C1C(=O)OC2CC3(C)CC(O)C(O)C(=C)C3CC12` (configuration not stated), the growth inhibition in experiment [1] (setting [7]) is 0%; in experiment [1] (setting [8]), 6%; in experiment [1] (at 50.0 µM) it was 91.2% (active); in experiment [2] (setting [7]), 1%; in experiment [2] (setting [8]) it was 6%; in experiment [2] (at 50.0 µM), 94.7% (active). In addition, the growth inhibition in experiment [3] (setting [7]) was -1%; in experiment [3] (setting [8]), 14%; in experiment [3] (at 50.0 µM), 93.1% (active); in experiment [4] (setting [7]), -2%; in experiment [4] (setting [8]), 5%; in experiment [4] (at 50.0 µM) it was 91.5% (active). The growth inhibition in experiment [5] (setting [7]) is 0%; in experiment [5] (setting [8]), 8%; in experiment [5] (at 50.0 µM) it was 93% (active); in experiment [6] (setting [7]) it was 1%; in experiment [6] (setting [8]), 9%; in experiment [6] (at 50.0 µM), 92.2% (active).
With `CN(C)NC(=S)C(F)(F)F`, the growth inhibition is -1% in experiment [1] (setting [7]); 87% (active) in experiment [1] (setting [8]); 95.5% (active) in experiment [1] (at 50.0 µM); 1% in experiment [2] (setting [7]); 79% (active) in experiment [2] (setting [8]); 56.7% in experiment [2] (at 50.0 µM). Further, the growth inhibition in experiment [3] (setting [7]) is 0%; in experiment [3] (setting [8]), 84% (active); in experiment [3] (at 50.0 µM), 97.8% (active); in experiment [4] (setting [7]) it was -4%; in experiment [4] (setting [8]), 85% (active); in experiment [4] (at 50.0 µM) it was 44%. For the same compound, the growth inhibition in experiment [5] (setting [7]) was 0%; in experiment [5] (setting [8]), 85% (active); in experiment [5] (at 50.0 µM), 37.6%; in experiment [6] (setting [7]), -2%; in experiment [6] (setting [8]), 79% (active); in experiment [6] (at 50.0 µM), 77% (active).
Consider `Cc1c(-c2ccccc2)ccnc1/C=N/NC(=S)NCCc1ccccc1`, for which the growth inhibition in experiment [1] (setting [7]) was 49%; in experiment [1] (setting [8]) it was 77% (active); in experiment [1] (at 50.0 µM), 76.3% (active); in experiment [2] (setting [7]), 52%; in experiment [2] (setting [8]), 85% (active); in experiment [2] (at 50.0 µM) it was 76.3% (active). Moreover, the growth inhibition in experiment [3] (setting [7]) is 52%; in experiment [3] (setting [8]) it was 83% (active); in experiment [3] (at 50.0 µM) it was 75.5% (active); in experiment [4] (setting [7]), 42%; in experiment [4] (setting [8]), 80% (active); in experiment [4] (at 50.0 µM), 70%. Moreover, the growth inhibition in experiment [5] (setting [7]) was 55%; in experiment [5] (setting [8]) it was 84% (active); in experiment [5] (at 50.0 µM), 77.7% (active); in experiment [6] (setting [7]), 49%; in experiment [6] (setting [8]), 80% (active); in experiment [6] (at 50.0 µM), 74% (active).
As to `O=C(O)C(c1ccccc1)c1ccc(-c2ccccc2)cc1` (configuration not stated), the growth inhibition is 3% in experiment [1] (setting [7]); 82% (active) in experiment [1] (setting [8]); 96.7% (active) in experiment [1] (at 50.0 µM); -2% in experiment [2] (setting [7]); 64% in experiment [2] (setting [8]); 96% (active) in experiment [2] (at 50.0 µM). In addition, the growth inhibition was 5% in experiment [3] (setting [7]); 80% (active) in experiment [3] (setting [8]); 97.8% (active) in experiment [3] (at 50.0 µM); -7% in experiment [4] (setting [7]); 80% (active) in experiment [4] (setting [8]); 97% (active) in experiment [4] (at 50.0 µM). In addition, the growth inhibition was 1% in experiment [5] (setting [7]); 49% in experiment [5] (setting [8]); 79% (active) in experiment [5] (at 50.0 µM); 0% in experiment [6] (setting [7]); 80% (active) in experiment [6] (setting [8]); 91.2% (active) in experiment [6] (at 50.0 µM).
As for `CCCCCCSC(=Cc1cccc[n+]1C)SCCCCCC`, the growth inhibition in experiment [1] (setting [7]) is 98% (active); in experiment [1] (setting [8]), 96% (active); in experiment [1] (at 50.0 µM) it was 99.5% (active); in experiment [2] (setting [7]), 100% (active); in experiment [2] (setting [8]), 98% (active); in experiment [2] (at 50.0 µM), 99.7% (active). For the same compound, the growth inhibition in experiment [3] (setting [7]) was 100% (active); in experiment [3] (setting [8]) it was 98% (active); in experiment [3] (at 50.0 µM) it was 99.7% (active); in experiment [4] (setting [7]) it was 99% (active); in experiment [4] (setting [8]), 95% (active); in experiment [4] (at 50.0 µM), 99.3% (active). Moreover, the growth inhibition was 98% (active) in experiment [5] (setting [7]); 94% (active) in experiment [5] (setting [8]); 99.5% (active) in experiment [5] (at 50.0 µM); 100% (active) in experiment [6] (setting [7]); 97% (active) in experiment [6] (setting [8]); 99.4% (active) in experiment [6] (at 50.0 µM).
As for `CC(=O)Nc1ccc(Nc2ccc(C(=C3C=CC(=[N+](C)CCC#N)C=C3)c3ccc(N(C)CCC#N)cc3)cc2)cc1`, the growth inhibition in experiment [1] (setting [7]) was 11%; in experiment [1] (setting [8]) it was 64%; in experiment [1] (at 50.0 µM), 8.4%; in experiment [2] (setting [7]), 13%; in experiment [2] (setting [8]) it was 77% (active); in experiment [2] (at 50.0 µM), 47.7%. Moreover, the growth inhibition was 44% in experiment [3] (setting [7]); 83% (active) in experiment [3] (setting [8]); 58.4% in experiment [3] (at 50.0 µM); 41% in experiment [4] (setting [7]); 83% (active) in experiment [4] (setting [8]); 55.5% in experiment [4] (at 50.0 µM). The growth inhibition in experiment [5] (setting [7]) was 45%; in experiment [5] (setting [8]), 77% (active); in experiment [5] (at 50.0 µM) it was 59.5%; in experiment [6] (setting [7]), 15%; in experiment [6] (setting [8]) it was 72% (active); in experiment [6] (at 50.0 µM), 45%.
In the case of `O=C1CCCC/C1=C\c1ccc(Cl)c(Cl)c1`, the growth inhibition is 12% in experiment [1] (setting [7]); 99% (active) in experiment [1] (setting [8]); 98.7% (active) in experiment [1] (at 50.0 µM); 6% in experiment [2] (setting [7]); 100% (active) in experiment [2] (setting [8]); 98.6% (active) in experiment [2] (at 50.0 µM). Also, the growth inhibition is 47% in experiment [3] (setting [7]); 100% (active) in experiment [3] (setting [8]); 99% (active) in experiment [3] (at 50.0 µM); 5% in experiment [4] (setting [7]); 99% (active) in experiment [4] (setting [8]); 95.9% (active) in experiment [4] (at 50.0 µM). The growth inhibition in experiment [5] (setting [7]) was 9%; in experiment [5] (setting [8]) it was 99% (active); in experiment [5] (at 50.0 µM) it was 98.2% (active); in experiment [6] (setting [7]), 18%; in experiment [6] (setting [8]) it was 99% (active); in experiment [6] (at 50.0 µM), 99.2% (active).
For `CCCCCCCCC(=O)Cl`, the growth inhibition in experiment [1] (setting [7]) is 11%; in experiment [1] (setting [8]) it was 82% (active); in experiment [1] (at 50.0 µM), 74.4% (active); in experiment [2] (setting [7]), 9%; in experiment [2] (setting [8]) it was 61%; in experiment [2] (at 50.0 µM), 47.9%. The growth inhibition in experiment [3] (setting [7]) was 10%; in experiment [3] (setting [8]), 64%; in experiment [3] (at 50.0 µM), 77.5% (active); in experiment [4] (setting [7]) it was 6%; in experiment [4] (setting [8]), 38%; in experiment [4] (at 50.0 µM) it was 27.1%. For the same compound, the growth inhibition is 0% in experiment [5] (setting [7]); 77% (active) in experiment [5] (setting [8]); 69.3% in experiment [5] (at 50.0 µM); 6% in experiment [6] (setting [7]); 69% in experiment [6] (setting [8]); 88.3% (active) in experiment [6] (at 50.0 µM).
